# Measured values as given in PubChem BioAssay AID1490 (National Center for Advancing Translational Sciences (NCATS), 2009).
# “And” between values parts separate entries of the source, which are not always exact repeats. Equal values may be shown once. About 11,000 (3.5%) of roughly 310,000 compounds were called active. Roughly 4% stayed inconclusive and do not appear here. The entries come from a sample that favours actives as a whole. Unmarked numbers belong to inactive results. Calls come from the whole dose curve; as a rule, active = well fitted inhibition curve with a large enough effect; inconclusive = small, poorly fitted or top-dose-only effect, or another doubt; inactive = no such curve, though single readings can be large or run the other way.
# Target: 4'-phosphopantetheinyl transferase ffp (Bacillus subtilis) (UniProt Q9F4F7)
# Assay: qHTS Assay for Inhibitors of Bacillus subtilis Sfp phosphopantetheinyl transferase (PPTase);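 note: the enzyme is Sfp with the accession as filed and its product quenches rhodamine fluorescence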;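 for largest response in the series, negative = inhibition: 0% = enzyme reaction without inhibitor and -100% = no enzyme wells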
# Conditions: Biochemical Sfp PPTase activity
# Procedure, shortened: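 Sfp 15 nM + cpd, 15 min RT; start w/ rhodamine-CoA 5 uM, BHQ-2-YbbR 12.5 uM (final); 50 mM Hepes pH 7.6, 10 mM MgCl2, 0.01% NP-40, 0.01% BSA; read 525/598 nm at 0 and 30 min.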
# Potency is the fitted concentration of half-maximal effect.
Structure (SMILES),"largest response in the series, negative = inhibition",Potency
COc1cccc(/C=C2\C=C(c3ccc(C)cc3)OC2=O)c1OC(C)=O,-6.33%,
Cc1cccc(Nc2nc(-c3ccccc3)cs2)n1,-27.9%,
COc1cc(C2CC(=O)N3CN(Cc4ccccc4)CSC3=C2C#N)ccc1OCc1ccccc1 (stereo not drawn),,3.55 µM (active)
Cc1cccc(N2CCN(S(=O)(=O)c3ccc(-c4cc(C)no4)s3)CC2C)c1 (stereo not drawn),13.1%,
CSc1sc(C(=O)NC(=O)NCc2cccnc2)c(C)c1-c1ccon1,9.79%,
Oc1c(Cl)cc(Cl)cc1/C=N/c1ncn[nH]1,-2.74%,
Cc1ccc(S(=O)(=O)N(Cc2ccccc2)c2ccccn2)cc1[N+](=O)[O-],11.4%,
Cc1ccnc(SCC(N)=O)n1,7.56%,
CCC(CC)c1nnc(NC(=O)c2nn(C)c(=O)c3ccccc23)s1,10.8%,
Cc1cccc(C(=O)NC(=S)N(C)C2CCCCC2)c1,17.9%,
OC(CNCC1CCCO1)Cn1c2ccc(Br)cc2c2cc(Br)ccc21 (stereo not drawn),,22.4 µM (active)
COc1ccc(N2CCN(S(=O)(=O)c3ccc4c(c3)N(C(C)=O)CCO4)CC2)cc1,11.9%,
O=C(/C=C/c1ccc(Cl)cc1Cl)NCc1ccco1,-1.31%,
COc1ccc(-c2oc3ncnc(NCCCO)c3c2-c2ccc(OC)cc2)cc1,-12.6%,
C=CCn1c(CCNC(=O)c2cccs2)n[nH]c1=S,,7.94 µM (active)
CCOc1ccc(C(=O)Nc2ccc(CN3CCOCC3)cc2)cc1Cl,8.41%,
O=C(Nn1cnnc1)c1ccc([N+](=O)[O-])cc1,13.2%,
C[C@H](NC(=O)C1CC(=O)N(c2ccc3c(c2)OCO3)C1)C(=O)NCc1ccco1 (stereo partly drawn),4.65%,
O=C(c1ccncc1)N1CCC2(CCCN(C(c3ccccc3)c3ccccc3)C2)CC1,-0.961%,
C/C(=N\NC(=O)c1cc(-c2ccc(O)cc2)nc2ccccc12)c1cccnc1,0.726%,
CSc1nc2ccc(S(=O)(=O)N3CCc4ccccc43)cc2s1,7.95%,
CCc1cccc(C)c1NC(=O)CSc1nnc(-c2ccco2)n1N,-3.08%,
COc1ccc(NS(=O)(=O)c2cc3c(cc2C)N(C(C)=O)CCO3)cc1,15.7%,
COC(=O)[C@]1(S(=O)(=O)c2ccccc2)C[C@@H]2ON=C(c3ccc(OC)cc3)[C@@H]2C1,-3.07%,

Structure (SMILES),"largest response in the series, negative = inhibition",Potency
CCOc1cccc(/C=N/N2C(=O)CSC2=S)c1O,,10 µM (active)
COC(=O)c1c(NC(=O)c2ccc(S(=O)(=O)N3CCOCC3)cc2)sc2c1CCN(C(C)C)C2,6.28%,
O=C(O)c1cc([N+](=O)[O-])c(Nc2cccc3ccccc23)c([N+](=O)[O-])c1,-7.55%,
COc1ccc(C(=O)/C=C/c2cccnc2)c(OC)c1,9.73%,
C=CCOC(=O)NC(c1ccc(F)c(F)c1)C(C(=O)COC)C(=O)OC (stereo not drawn),-7.09% and 12.8%,
C=CCn1c(C)cc(C2=NNC(=NCC)SC2)c1C,,56.2 µM (active)
CCc1ccc(NC(=O)Cn2nnc(C(=O)NCc3ccc(OC)cc3)c2N)cc1,4.14%,
CCOCc1nnc(NC(=O)CCC2CCCCC2)s1,18.1%,
COc1ccc2oc(C(=O)NCC(Cc3ccccc3)N(C)C)c(C)c2c1 (stereo not drawn),-0.769%,
C=CCn1c(C23CC4CC(CC(C4)C2)C3)n[nH]c1=S,14.6%,
Cc1ccc(C(=O)NCC(=O)OCC(=O)NC2CCCCCCC2)cc1,15.7%,
Cc1ccccc1CN1C[C@@H]2C[C@@H](c3ccc4nsnc4c3)N3CCC[C@@]23C1=O,7.31%,
COc1ccc(OC)c(-n2c(-c3ccn[nH]3)n[nH]c2=S)c1,-5.99%,
Cc1ccc(C)c(S(=O)(=O)N2CCCOC2CNC(=O)C(=O)NC2CCCCC2)c1 (stereo not drawn),11.5%,
Cc1c(C(=O)N(C)CCc2cnn(C)c2)oc2c(F)cccc12,4.37%,
Cc1cccc(C)c1NC(=O)C1CCCN1C(=O)OC(C)(C)C (stereo not drawn),0.244%,
Cc1ccc(C2Nc3cccc4cccc(c34)N2)cc1,-26.1%,
Cc1ccc(-c2ccc(=O)n(Cc3ccc(F)cc3Cl)n2)cc1,-21.9%,
COc1ccc(CCNCc2c(-c3ccccc3)n(C)c3ccccc23)cc1,,79.4 µM (active)
CCOC(=O)CSC1=C(C#N)C(c2sccc2C)CC(=O)N1 (stereo not drawn),10.2%,
Cc1ccc(-c2nn(-c3ccccc3)cc2CN(Cc2ccccc2)C(=O)CCC(=O)O)o1,,8.91 µM (active)
COc1ccc(NS(=O)(=O)c2cccc3nsnc23)cc1Cl,13.3%,
Cc1ccc(CNCc2ccc3c(c2)OCO3)c(C)c1,-14.4%,
O=C(Nc1cc(-c2nc3ncccc3o2)ccc1Cl)c1ccco1,0.0878%,

Structure (SMILES),"largest response in the series, negative = inhibition",Potency
COc1ccc(Cl)cc1-n1c(=S)sc2c(=O)n(-c3ccc(F)cc3)c(SCC(=O)O)nc21,,14.1 µM (active)
O=C(CCCN1C(=O)/C(=C/c2ccco2)SC1=S)Nc1ccccc1,,31.6 µM (active)
COc1ccc(NC(=O)Cn2ncn3c(cc4ccccc43)c2=O)c(OC)c1OC,14.8%,
O=S(=O)(c1ccc(F)cc1)N1CCN=C1SCc1cccc(F)c1,5.65%,
COc1ccc(N2CCN(C(=S)Nc3ccc(S(N)(=O)=O)cc3)CC2)cc1,,11.2 µM (active)
c1cnc(N2CCN(c3ccc4ccccc4n3)CC2)nc1,-3.4%,
O=C(NCc1ccc(Cl)cc1)c1cc(=O)nc2sc(-c3ccccc3)nn12,1.8%,
O=C(Nc1nc2c(F)cc(F)cc2s1)C1COc2ccccc2O1 (stereo not drawn),-2.2%,
COc1ccc(N2CCN(Cc3cc(=O)oc4ccc5ccccc5c34)CC2)cc1,4.08%,
CCCn1c(C2CCCN2c2nc(-c3ccc(C)cc3)cs2)nc2cc(Cl)c(N3CCCCC3)cc21 (stereo not drawn),-23.2%,
COc1ccccc1N1CCN(CC(=O)NC(=O)NCc2ccco2)CC1,7.58%,
CC(C)N(C(=O)Cn1cc(S(=O)(=O)CC(=O)N2CCOCC2)c2ccccc21)C(C)C,4.5%,
CS(=O)(=O)c1ccc2nc(NC(=O)CN3CCCCCC3)sc2c1,-29.2%,
Cc1ccc(OCc2nnc(SC3CCc4ccccc4C3=O)n2C)cc1 (stereo not drawn),,25.1 µM (active)
Cc1cnc(CNc2ncncc2-c2ccccc2Cl)cn1,,79.4 µM (active)
O=C(/C=C/c1ccco1)Nc1cccc(-c2nc3ccccc3[nH]2)c1,,25.1 µM (active)
O=C(Nc1ccccc1Cl)Nn1cnnc1,10.7%,
Fc1ccccc1Cn1cnc(NC(=S)NCCc2ccccc2)n1,-24.4%,
CC(C)c1ccc(NC(=O)Cn2ncc3ccccc32)cc1,13.4%,
O=C(CSc1ncn[nH]1)NCc1ccc2c(c1)OCO2,9.23%,
O=C(NNC(=S)Nc1ccc(Br)cc1Cl)c1ccco1,12.1%,
FC(F)(F)Oc1ccc(NC(=S)NCc2ccccc2)cc1,7.74%,
COC(=O)C(C)Oc1ccc2c(c1)O/C(=C\c1cccc(Br)c1)C2=O (stereo not drawn),-9.46%,
CCCc1c(C(=O)N/N=C(\C)CCc2ccc(OC)cc2)nnn1-c1nonc1N,10.3%,

Structure (SMILES),"largest response in the series, negative = inhibition",Potency
Cc1cc(NS(=O)(=O)c2ccc(NC(=O)C(C)Oc3cccc(C)c3C)cc2)nc(C)n1 (stereo not drawn),8.85%,
COc1ccc(CN2CCNC(=O)C2CC(=O)NCc2cn[nH]c2-c2ccccc2)c(F)c1 (stereo not drawn),15.4%,
Cn1cccc1-c1nc2ccccc2n1C,1.06%,
COc1ccccc1OCC(O)CN1CCOCC1 (stereo not drawn),15.2%,
CCc1ccc(-c2cc(C(=O)NCc3ccco3)c3ccccc3n2)s1,,31.6 µM (active)
O=C(Nc1nc2ccc([N+](=O)[O-])cc2s1)c1ccc(S(=O)(=O)N2CCCc3ccccc32)cc1,-0.333%,
Cc1nc([N+](=O)[O-])nn1C12CC3CC(CC(Br)(C3)C1)C2,,15.8 µM (active)
CCOC(=O)CC1=CC(=O)Nc2ccccc2N1,-6.73%,
COc1ccc(/C=N/Nc2ccccc2C(=O)O)cc1,11.5%,
Cc1cc(C)cc(N(CC(=O)NCCSCc2ccco2)S(C)(=O)=O)c1,9.95%,
Cc1cc(NC(=O)CCC(=O)N(CC(=O)NCC2CCCO2)c2ccccc2)no1 (stereo not drawn),-5.59%,
C=C1CCN(C(CC(C)C)C(=O)N2CCOCC2)S(=O)(=O)c2ccccc21 (stereo not drawn),-9.91%,
O=C(CN1C(=O)COc2ccccc21)NCCN1CCc2ccccc2C1,7.58%,
COc1ccc2c(C(=O)c3ccc(C)cc3)n(CCC(N)=O)[n+]([O-])c2c1,-4.94%,
CCN(CC(=O)Nc1ccc(C)c(S(=O)(=O)N(C)C)c1)Cc1ccccc1,-18.4%,
C=CCn1c(SCc2csc(C)n2)nc2scc(-c3ccc(C)o3)c2c1=O,,11.2 µM (active)
CC(C)C[C@@H](COc1ccccc1)N1CCN(CC(C)C)CCC1=O,3.76%,
CNc1nnc(-c2ccco2)s1,5.68%,
CCn1cc(C(=O)N2CC(C)CC(C)C2)c(=O)c2cc(S(=O)(=O)N3CCCC3)ccc21 (stereo not drawn),3.15%,
CCOC(=O)C1=NO[C@@]2(C=C(Br)C(=O)[C@H]3O[C@H]32)C1,,31.6 µM (active)
COC(=O)c1ccc(/C=N\n2c(C)nnc2C)cc1,13.8%,
